# In PubChem BioAssay:
# Active and inactive are the calls of the source.
# How the values were obtained:
# [1] = binders of probe aFSTL3 on microarray, primary screen, stem cell growth factor project, biochemical, small-molecule microarray, fluorescence 635/667 (AID 1064); settings: higher = more signal;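 note: measures binding of the biotinylated anti-FSTL3 antibody to printed compounds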
# [2] = binders from COS7 lysate, DM2A8 probe, primary screen, torsin A project, cell lysate, small-molecule microarray, fluorescence 635/667 (AID 1065); settings: higher = more signal, COS7 lysate expressing mutant human TOR1A
# [3] = binders of probe aFGF2 on microarray, primary screen, stem cell growth factor project, biochemical, small-molecule microarray, fluorescence 635/667 (AID 1067); settings: higher = more signal;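 note: measures binding of biotinylated aFGF2 protein to printed compounds on slides; z-score merges feature fluorescence and signal-to-noise across triplicate slides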
# [4] = binders of probe aFGF10 on microarray, primary screen, stem cell growth factor project, biochemical, small-molecule microarray, fluorescence 635/667 (AID 1071); settings: higher = more signal;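 note: score merges 667 nm spot intensity and signal to noise from triplicate slides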
# [5] = molecular target: Neurogenic locus notch homolog protein 2 (Homo sapiens) (UniProt Q04721); assay: Notch2 binders on small-molecule microarrays, primary screen, biochemical, small-molecule microarray, 635 nm fluorescence, stem cell growth factors (AID 1073); settings: Notch2 binding, higher = more signal
# [6] = molecular target: Pro-neuregulin-1, membrane-bound isoform (Homo sapiens) (UniProt Q02297); assay: NRG1 binders on small-molecule microarrays, primary screen, psychiatric disease protein project, biochemical, small-molecule microarray, fluorescence 635/667 (AID 1075); settings: NRG1 binding, 635 nm fluorescence, higher = more signal;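 note: score combines 667 nm spot fluorescence with signal to noise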
# [7] = test system: Neuregulin-1 EGF-like domain; assay: binders of neuregulin-1 EGF-like domain, primary screen, biochemical, small-molecule microarray, 635 nm fluorescence (AID 1081); settings: small-molecule microarray binding, higher = more signal;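 note: binding of the protein to compounds printed on small-molecule microarray slides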
# [8] = FRG1 promoter luciferase signal modulators, primary screen, FRG1 inhibition for FSHD, cell-based, C2C12 myotubes, firefly/Renilla luciferase, luminescence (AID 1084); settings: higher = more signal, called active from +8 up or from −8 down
# [9] = binders of probe aFST on microarray, primary screen, stem cell growth factor project, biochemical, small-molecule microarray, fluorescence 635/667 (AID 1086); settings: higher = more signal;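 note: score merges 667 nm fluorescence with signal-to-noise of each printed compound spot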
# [10] = binders of probe aHhip on microarray, primary screen, stem cell growth factor project, biochemical, small-molecule microarray, fluorescence 635/667 (AID 1087); settings: higher = more signal;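 note: score merges spot fluorescence at 667nm with spot signal to noise ratio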
# [11] = test system: PRMT1 (protein arginine N-methyltransferase 1); assay: PRMT1 binders on small-molecule microarrays, primary screen, biochemical, small-molecule microarray, 635 nm fluorescence (AID 1088); settings: small-molecule microarray binding, higher = more signal;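 note: binding of Prmt1 protein to compounds spotted on small-molecule microarray slides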
# [12] = yeast growth modulation, basal conditions, primary screen, YJM789 clinical isolate, OD600, 24 h (AID 1089);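 note: growth of clinical yeast isolate S. cerevisiae YJM 789 seeded 1000 cells per well; test concentration not given here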; settings: S. cerevisiae YJM789 growth, higher = more signal, called active from +8 up or from −8 down
# [13] = fission yeast growth modulation, primary screen, strain 972, OD600, 24 h, no modulator (AID 1090);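 note: basal condition with compound alone and no growth modifier present; test concentration not given here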; settings: S. pombe 972 growth, higher = more signal, called active from +8 up or from −8 down
# [14] = S. cerevisiae growth modulation with rapamycin, primary screen, strain BY4716, OD600, 96 h (AID 1091); settings: higher = more signal, called active from +8 up or from −8 down; note: test concentration not given here
# [15] = molecular target: Torsin-1A-interacting protein 2 (Homo sapiens) (UniProt Q8NFQ8); assay: LULL1 binders on small-molecule microarray, primary screen, cell lysate, human LULL1 lysate, 635/667 nm fluorescence (AID 1092); settings: hLULL1 lysate binding, 635 nm fluorescence, higher = more signal;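 note: probe is lysate of COS7 cells overexpressing human LULL1; score merges per-feature 667 nm fluorescence with signal-to-noise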
# [16] = E. coli growth modulation, two-sided OD650, primary screen, E. coli filamentation project, strain DRC41, 24 h (AID 1093); settings: OD650, 24 h, higher = more signal, called active from +8 up or from −8 down;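 note: MC1000 strain lacking acrAB efflux and sulA so SOS filamentation is blocked; test concentration not given here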
# [17] = small-molecule microarray binders of probe aLefty2, primary screen, biochemical, biotinylated probe, 635/667 nm fluorescence (AID 1094); settings: higher = more signal;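 note: score merges spot fluorescence near 667 nm with spot signal-to-noise ratio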
# [18] = test system: Noggin (protein binding on small-molecule microarray); assay: Noggin binders on small-molecule microarray, primary screen, biochemical, 635/667 nm fluorescence (AID 1095); settings: 635 nm fluorescence, higher = more signal;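 note: score merges 667 nm feature fluorescence with signal to noise over triplicate slides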
# [19] = molecular target: Neurogenic locus notch homolog protein 3 (Homo sapiens) (UniProt Q9UM47); assay: NOTCH3 binders on small-molecule microarray, primary screen, biochemical, 635/667 nm fluorescence (AID 1096); settings: NOTCH3 binding, 635 nm fluorescence, higher = more signal
# [20] = small-molecule microarray binders of probe aEGFR, primary screen, biochemical, biotinylated probe, 635/667 nm fluorescence (AID 1097); settings: higher = more signal;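 note: probe is a biotinylated anti-EGFR antibody binding compounds printed on slides; score combines fluorescence near 667 nm and signal to noise of each spot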
# Neurogenic locus notch homolog protein 3 (Homo sapiens), sequence (Q9UM47 whole entry, looked up): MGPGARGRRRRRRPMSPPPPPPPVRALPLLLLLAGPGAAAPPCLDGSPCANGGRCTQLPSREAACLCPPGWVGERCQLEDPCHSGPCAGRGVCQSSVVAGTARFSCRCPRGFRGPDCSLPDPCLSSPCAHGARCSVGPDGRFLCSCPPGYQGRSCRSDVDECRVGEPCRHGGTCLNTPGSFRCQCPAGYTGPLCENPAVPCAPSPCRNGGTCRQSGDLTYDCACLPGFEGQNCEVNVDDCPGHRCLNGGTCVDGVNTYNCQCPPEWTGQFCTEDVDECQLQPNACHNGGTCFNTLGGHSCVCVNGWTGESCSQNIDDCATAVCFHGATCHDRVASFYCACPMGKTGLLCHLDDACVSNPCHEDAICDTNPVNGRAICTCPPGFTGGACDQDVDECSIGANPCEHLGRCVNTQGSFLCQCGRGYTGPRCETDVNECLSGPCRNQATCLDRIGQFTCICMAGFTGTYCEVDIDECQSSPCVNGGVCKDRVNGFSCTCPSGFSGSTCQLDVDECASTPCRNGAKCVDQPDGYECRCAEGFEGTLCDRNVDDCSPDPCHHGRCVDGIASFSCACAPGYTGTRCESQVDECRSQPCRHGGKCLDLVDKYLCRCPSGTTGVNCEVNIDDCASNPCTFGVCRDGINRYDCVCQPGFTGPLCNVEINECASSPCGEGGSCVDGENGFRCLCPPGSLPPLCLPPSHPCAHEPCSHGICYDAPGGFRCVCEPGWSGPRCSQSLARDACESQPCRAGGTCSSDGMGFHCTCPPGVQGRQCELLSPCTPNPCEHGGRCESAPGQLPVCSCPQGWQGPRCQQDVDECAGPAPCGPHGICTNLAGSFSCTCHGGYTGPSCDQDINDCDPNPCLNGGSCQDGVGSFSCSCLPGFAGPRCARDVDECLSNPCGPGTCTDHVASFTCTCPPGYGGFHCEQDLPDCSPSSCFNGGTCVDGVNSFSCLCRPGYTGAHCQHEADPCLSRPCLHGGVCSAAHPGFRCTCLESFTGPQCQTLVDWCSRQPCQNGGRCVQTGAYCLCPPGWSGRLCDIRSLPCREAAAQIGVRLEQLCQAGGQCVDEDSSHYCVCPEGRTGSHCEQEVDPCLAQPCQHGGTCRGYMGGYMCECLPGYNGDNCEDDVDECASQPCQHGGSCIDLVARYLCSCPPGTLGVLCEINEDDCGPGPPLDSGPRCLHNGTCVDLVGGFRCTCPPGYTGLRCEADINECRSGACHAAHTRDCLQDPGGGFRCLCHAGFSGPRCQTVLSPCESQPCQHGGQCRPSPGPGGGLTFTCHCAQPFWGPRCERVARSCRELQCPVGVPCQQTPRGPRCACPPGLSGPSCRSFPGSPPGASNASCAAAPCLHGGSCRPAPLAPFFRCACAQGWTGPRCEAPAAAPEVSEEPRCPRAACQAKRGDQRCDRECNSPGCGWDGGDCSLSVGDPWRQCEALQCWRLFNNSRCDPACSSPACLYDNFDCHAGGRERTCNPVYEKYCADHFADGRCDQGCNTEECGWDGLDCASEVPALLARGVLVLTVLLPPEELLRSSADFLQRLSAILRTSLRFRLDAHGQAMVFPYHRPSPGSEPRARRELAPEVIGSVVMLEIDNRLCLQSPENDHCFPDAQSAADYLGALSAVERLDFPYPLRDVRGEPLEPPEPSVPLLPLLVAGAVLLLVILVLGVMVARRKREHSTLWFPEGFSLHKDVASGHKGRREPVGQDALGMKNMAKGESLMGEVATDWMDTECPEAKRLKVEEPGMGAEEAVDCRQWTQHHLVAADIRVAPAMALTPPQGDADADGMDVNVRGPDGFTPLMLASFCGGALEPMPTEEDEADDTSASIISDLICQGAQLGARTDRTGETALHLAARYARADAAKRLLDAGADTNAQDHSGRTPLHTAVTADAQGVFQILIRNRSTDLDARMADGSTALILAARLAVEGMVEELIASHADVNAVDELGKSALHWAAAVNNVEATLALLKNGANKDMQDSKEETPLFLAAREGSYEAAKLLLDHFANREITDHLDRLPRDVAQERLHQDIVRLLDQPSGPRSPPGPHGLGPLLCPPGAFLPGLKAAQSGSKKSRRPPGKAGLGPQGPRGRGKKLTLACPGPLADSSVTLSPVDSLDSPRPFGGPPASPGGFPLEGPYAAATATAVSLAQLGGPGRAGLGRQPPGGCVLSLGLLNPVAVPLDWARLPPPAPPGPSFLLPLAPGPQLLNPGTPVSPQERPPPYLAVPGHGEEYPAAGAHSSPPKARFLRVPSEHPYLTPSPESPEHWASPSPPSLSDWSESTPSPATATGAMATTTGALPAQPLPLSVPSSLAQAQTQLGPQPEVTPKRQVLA
# Pro-neuregulin-1, membrane-bound isoform (Homo sapiens), sequence (Q02297 whole entry, looked up, the tested form may be a part, canonical isoform): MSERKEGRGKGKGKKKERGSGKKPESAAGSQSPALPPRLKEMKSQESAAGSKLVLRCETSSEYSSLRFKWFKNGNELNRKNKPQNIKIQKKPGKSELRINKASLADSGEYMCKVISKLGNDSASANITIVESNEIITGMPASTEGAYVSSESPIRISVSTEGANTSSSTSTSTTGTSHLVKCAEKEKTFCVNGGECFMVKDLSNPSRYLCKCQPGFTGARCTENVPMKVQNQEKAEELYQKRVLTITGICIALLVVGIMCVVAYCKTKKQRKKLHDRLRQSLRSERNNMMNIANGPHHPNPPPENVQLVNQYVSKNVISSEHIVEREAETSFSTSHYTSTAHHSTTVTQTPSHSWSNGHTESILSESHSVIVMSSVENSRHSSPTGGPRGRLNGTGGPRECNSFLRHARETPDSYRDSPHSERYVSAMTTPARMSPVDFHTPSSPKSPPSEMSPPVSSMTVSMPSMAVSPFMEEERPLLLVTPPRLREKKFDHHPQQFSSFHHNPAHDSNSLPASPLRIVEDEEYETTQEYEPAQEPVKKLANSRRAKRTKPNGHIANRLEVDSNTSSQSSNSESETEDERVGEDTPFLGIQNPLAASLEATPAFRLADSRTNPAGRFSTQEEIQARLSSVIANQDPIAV
# Torsin-1A-interacting protein 2 (Homo sapiens), sequence (Q8NFQ8 whole entry, looked up): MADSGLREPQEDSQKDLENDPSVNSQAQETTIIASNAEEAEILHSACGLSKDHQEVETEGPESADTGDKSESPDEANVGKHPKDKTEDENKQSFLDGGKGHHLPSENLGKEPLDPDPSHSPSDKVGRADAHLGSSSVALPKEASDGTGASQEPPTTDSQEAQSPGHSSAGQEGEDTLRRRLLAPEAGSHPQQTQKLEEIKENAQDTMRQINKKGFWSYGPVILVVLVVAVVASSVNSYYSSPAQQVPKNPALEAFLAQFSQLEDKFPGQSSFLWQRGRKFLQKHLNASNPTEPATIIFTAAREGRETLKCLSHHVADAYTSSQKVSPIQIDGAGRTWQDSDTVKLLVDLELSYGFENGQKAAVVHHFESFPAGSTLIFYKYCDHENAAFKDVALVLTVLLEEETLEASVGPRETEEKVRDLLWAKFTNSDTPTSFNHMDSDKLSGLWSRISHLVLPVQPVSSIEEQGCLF
SMILES,composite z-score [1],composite z-score [2],composite z-score [3],composite z-score [4],composite z-score [5],composite z-score [6],composite z-score [7],z-score [8],composite z-score [9],composite z-score [10],composite z-score [11],z-score [12],z-score [13],z-score [14],composite z-score [15],z-score [16],composite z-score [17],composite z-score [18],composite z-score [19],composite z-score [20]
COCC1=C2[C@@H](CCc3ccccc3)OB(O)C[C@@H]2n2c(=O)n(-c3ccccc3)c(=O)n2C1,-0.163,-0.106,-0.0695,0.882,0.112,-0.391,0.751,-3.23 (inactive),-0.373,-0.236,-0.162,0.114 (inactive),-0.591 (inactive),-0.644 (inactive),0.332,0.203 (inactive),-0.166,0.264,-0.26,-0.145
COCC(=C=CC[C@@H](O)c1ccccc1OCCO)CCO,-0.181,0.44,0.0201,0.492,0.375,0.19,1.27,0.0373 (inactive),0.175,-0.0618,0.68,0.621 (inactive),0.0008 (inactive),0.199 (inactive),2.36,0.71 (inactive),0.0378,0.436,0.442,-0.0332
Cc1ccc(S[C@]2(C(=O)NCC(F)(F)F)CC(=O)N(Cc3ccccc3Cl)[C@@H]2c2ccc(CO)cc2I)cc1,0.647,-0.193,-0.122,0.494,-1.23,2.01,1.21,-1.13 (inactive),-0.611,-0.284,1.33,0.294 (inactive),-3.18 (inactive),1.06 (inactive),2.34,0.492 (inactive),-0.0998,-1.07,-0.573,-0.284
O=C1[C@H]2[C@H]3[C@H](O)[C@H](O)CC(=NOC[C@@H](O)COCc4ccco4)[C@H]3CC[C@H]2C(=O)N1Cc1ccc2c(c1)OCO2,-0.707,1.73,-0.204,-0.143,-0.282,-0.621,0.561,0.316 (inactive),-0.3,-0.44,1.29,-0.285 (inactive),-0.279 (inactive),-1.09 (inactive),-0.829,0.617 (inactive),-0.29,0.154,-0.0875,-0.0039
O=C1[C@H]2[C@H]3[C@H](O)[C@H](O)CC(=NO[C@@H]4O[C@H](CO)[C@@H](O)[C@H](O)[C@H]4O)[C@@H]3CC[C@H]2C(=O)N1Cc1ccc2c(c1)OCO2,-0.401,-0.271,-0.166,0.112,0.737,0.542,0.974,0.118 (inactive),0.181,-0.201,0.843,-0.0622 (inactive),0.374 (inactive),0.35 (inactive),1.55,-0.244 (inactive),-0.0991,0.388,0.786,-0.0007
O=C1C[C@@H](O)[C@@H](O)[C@@H]2[C@@H]3C(=O)N(Cc4ccc5c(c4)OCO5)C(=O)[C@@H]3CC[C@@H]12,-0.612,0.196,-0.149,0.833,0.651,-0.13,0.568,0.324 (inactive),0.278,0.065,0.555,0.489 (inactive),0.481 (inactive),-0.246 (inactive),1.01,0.701 (inactive),-0.072,0.495,1.12,0.0414
CCN1C(=O)[C@H]2[C@H]3[C@H](O)[C@H](O)CC(=NOCc4ccccc4)[C@@H]3CC[C@H]2C1=O,-0.239,0.441,-0.197,0.31,0.931,-0.195,0.567,-0.641 (inactive),0.0882,-0.3,0.54,-2.27 (inactive),-0.784 (inactive),-0.433 (inactive),0.558,-0.558 (inactive),-0.0917,0.339,0.761,-0.0568
COC(=O)[C@@]1(Cc2ccc(F)cc2)[C@@H]2C(=CC(=O)[C@H]2CC(=O)C(=O)N(C)C)CN1C(=O)c1ccccc1,0.581,-0.293,0.293,0.663,1.71,1.49,1.36,-0.524 (inactive),1.45,2.1,1.14,1 (inactive),1.84 (inactive),8.71 (active),3.5,-0.399 (inactive),0.393,0.171,1.02,0.396
CCOC(=O)[C@H](Cc1ccccc1)NC(=O)CCC1CC(OC(=O)NCc2ccc3c(c2)OCO3)CC2(CCCC(COC(=O)NCC3CCCCC3)O2)O1 (stereo not given in full),-0.632,0.247,-0.0775,0.256,1.19,0.306,1.04,1.2 (inactive),1.27,-0.0994,1.55,-0.827 (inactive),0.455 (inactive),-0.38 (inactive),2.62,-0.201 (inactive),-0.157,0.742,1.11,0.0632
O=C1[C@H]2[C@H]3[C@H](O)[C@H](O)CC(=NO[C@@H]4O[C@H](CO)[C@@H](O)[C@H](O)[C@H]4O)[C@H]3CC[C@H]2C(=O)N1C1CCCCC1,-0.332,1.49,-0.0659,-0.0948,0.028,-0.197,0.995,-0.225 (inactive),0.276,0.841,1.55,-0.546 (inactive),0.506 (inactive),-0.0694 (inactive),1.58,0.15 (inactive),-0.0652,1.36,0.308,-0.12
COc1cccc([C@H]2Oc3ccc(OC)cc3C(=NOC(C)CN3CCCc4nc(C)c(C)cc43)[C@@H]2O)c1 (stereo not given in full),-0.437,0.15,-0.0316,0.32,0.687,0.146,0.541,2.49 (inactive),-0.055,0.154,1.32,-0.906 (inactive),-0.912 (inactive),-1.19 (inactive),0.605,0.732 (inactive),0.027,0.0233,0.522,0.0506
CC(C)CON=C1C[C@@H](O)[C@@H](O)[C@@H]2[C@@H]3C(=O)N([C@@H](C)c4ccccc4)C(=O)[C@@H]3CC[C@H]12,-0.572,-0.0881,-0.0156,0.915,1.01,0.561,1.1,-0.997 (inactive),0.629,0.21,1.54,0.466 (inactive),0.443 (inactive),-0.0803 (inactive),2.73,0.0955 (inactive),-0.128,1.12,1.08,-0.0146
CO[C@@H]1COC(=O)CC=C[C@@H](C)COC(=O)[C@H](COCc2ccccc2)NC(=O)CC=C[C@H]1C,-0.611,2.32,-0.162,-0.903,-0.75,-0.698,-0.0535,-1.05 (inactive),-0.268,0.0749,0.943,0.847 (inactive),-0.584 (inactive),0.736 (inactive),-0.914,0.154 (inactive),-0.183,1.71,-0.551,-0.0899
O=C1CCCC2OC12C(O)CCc1ccccc1 (stereo not given),-0.555,0.475,-0.166,0.411,0.455,-0.333,-0.251,0.42 (inactive),-0.0128,-0.226,-0.071,0.238 (inactive),0.211 (inactive),0.164 (inactive),-0.0258,0.454 (inactive),-0.215,0.373,0.0248,0.395
C=CCOC(=O)[C@H]1[C@@H]2C(=O)O[C@@H](c3ccccc3)[C@@H](c3ccccc3)N2[C@@H](c2ccc(OCCOC(=O)[C@H]3C[C@H]4C(=O)N[C@@H](Cc5ccccc5)C(=O)N4[C@H]3c3ccc(O)cc3)cc2)[C@]12C(=O)Nc1ccccc12,-0.298,0.0087,-0.0692,0.349,0.355,0.188,1.29,0.458 (inactive),0.276,-0.109,1.55,1.44 (inactive),1.14 (inactive),4.4 (inactive),2.4,1.37 (inactive),-0.0174,1.6,1.06,0.0499
CO[C@H]1COC(=O)[C@H](C)COC(=O)CC=C[C@@H](C)[C@H](OC)COC(=O)CC=C[C@@H]1C,-0.654,0.682,-0.226,-0.0247,-0.217,-0.481,-0.311,0.847 (inactive),-0.08,0.0854,0.438,0.0305 (inactive),-0.818 (inactive),-0.147 (inactive),-0.798,0.614 (inactive),-0.233,0.638,0.336,-0.0302
CCCNC(=O)OC[C@H]1O[C@H](CCON=CC[C@@H]2C=C[C@H](OC(C)=O)[C@@H](COC(C)=O)O2)C=C[C@@H]1Oc1ccc(OC)cc1,-0.458,0.453,-0.112,0.423,0.605,-0.367,0.576,0.335 (inactive),0.014,-0.134,1.18,-0.704 (inactive),0.115 (inactive),0.023 (inactive),0.667,0.457 (inactive),-0.0159,0.643,0.249,0.0486
O=C1[C@H]2[C@H]3[C@H](O)[C@H](O)CC(=NOCc4ccccc4)[C@H]3CC[C@H]2C(=O)N1c1cccc(Oc2ccccc2)c1,-0.602,0.154,-0.052,0.919,0.554,0.391,1.16,0.335 (inactive),0.4,0.0053,1.48,-0.0026 (inactive),0.019 (inactive),-1.12 (inactive),2.41,0.211 (inactive),-0.0654,0.729,0.824,0.0801
O=C1C[C@@H](O)[C@@H](O)[C@@H]2[C@@H]3C(=O)N(C4CCCCC4)C(=O)[C@@H]3CC[C@H]12,-0.472,0.176,-0.0638,0.593,0.698,0.0523,0.797,0.65 (inactive),-0.22,-0.511,0.387,-0.16 (inactive),-0.268 (inactive),0.0415 (inactive),0.294,0.666 (inactive),-0.185,0.467,0.786,-0.127
